Holding throughout (type): functional
In test [1] the test system is Plasmodium falciparum. Kind of test: GSK_TCMDC: Inhibition of Plasmodium falciparum 3D7 in whole red blood cells, using parasite LDH activity as an index of growth. Test compounds present at 2uM.
In test [2] the test system is Plasmodium falciparum. The experiment in a line: GSK_TCMDC: Inhibition of Plasmodium falciparum Dd2 in whole red blood cells, using parasite LDH activity as an index of growth. Test compounds present at 2uM.
A further test relates to HepG2. Kind of test: GSK_TCMDC: Percent inhibition of human HepG2 cell line. Test compounds present at 10uM.

For orientation: Inhibition means the percentage by which the read-out fell short of the control. Higher therefore signals a response far below the control.

Where “and” joins values, the source holds several entries; their conditions need not be identical. Equal values may be shown once.

Consider `CN(C)CC(=O)NCC(NCCCNc1cc(=O)c2ccccc2[nH]1)c1cc(Br)cc(Br)c1` (stereo unspecified), for which the results for the Inhibition in the test with Plasmodium falciparum [1], in the test with Plasmodium falciparum [2] and in the test with HepG2 were 98%, 2% and 6%, respectively.

Take `COc1ccccc1C(=O)Nc1ccc(Nc2nc(C)cc(N(C)C)n2)cc1`: the figures for the Inhibition in the test with Plasmodium falciparum [1], in the test on Plasmodium falciparum [2] and with HepG2 were 100%, 76% and 1%, respectively.

Consider `O=C(Nc1cc(Cl)ccc1O)c1ccc(Oc2ccc(C(=O)Nc3cc(Cl)ccc3O)cc2)cc1`, for which the Inhibition came to 97% in the test on Plasmodium falciparum [1], 91% in the test on Plasmodium falciparum [2] and 32% in the test with HepG2.

Regarding `CN(C)c1ccc2c(c1)Sc1cc(N(C)C)ccc1N2C(=O)CCCC(=O)[O-].[Na+]`, the Inhibition in the test on Plasmodium falciparum [1] is on record as 96%; in the test on Plasmodium falciparum [2], 81%; with HepG2, 0%.

`CC1SC(=S)NC1C(=O)O` (stereo unspecified): the Inhibition worked out at 94% in the test with Plasmodium falciparum [1], 0% in the test on Plasmodium falciparum [2] and 3% in the test with HepG2.

Regarding `O=C(Nc1cccc([N+](=O)[O-])c1)Nc1cccc(C(F)(F)F)c1`, the Inhibition in the test with Plasmodium falciparum [1] turned out to be 92%; with Plasmodium falciparum [2], 81%; with HepG2, 0%.

On to `O=C(Nc1ccc2c(c1)CCC2)c1cccc(CN2CCCN(Cc3cccc(O)c3)CC2)c1.O=C(O)C(F)(F)F`, for which the Inhibition was 91% in the test on Plasmodium falciparum [1], 20% in the test on Plasmodium falciparum [2] and 10% in the test with HepG2.

With `CC(c1cccc(Nc2nccc(-c3c(-c4cccc(NC(=O)c5c(F)cccc5F)c4)nn4ccccc34)n2)c1)S(C)(=O)=O` (stereo unspecified), the Inhibition with Plasmodium falciparum [1] was determined as 98%; with Plasmodium falciparum [2], 99%; with HepG2, 76%.

Consider `O=C(CN1CCCCC1)Nc1ccc(Nc2nccc(NCC(O)c3ccccc3)n2)cc1` (stereo unspecified), for which the Inhibition is on record as 100% with Plasmodium falciparum [1], 95% in the test on Plasmodium falciparum [2] and 62% in the test with HepG2.

As for `O=C(NC1CCCCC1)c1csc(C2CCCN(C(=O)c3ccc(O)c(-c4cccc(C(F)(F)F)c4)c3)C2)n1` (stereo unspecified), the values for the Inhibition in the test on Plasmodium falciparum [1], with Plasmodium falciparum [2] and in the test with HepG2 were 96%, 85% and 8%, respectively.

`O=C(/C=C/c1ccc(Cl)c(Cl)c1)NCCCCCN1CCCC(CNS(=O)(=O)c2ccc(F)cc2)C1` (stereo unspecified): the Inhibition in the test with Plasmodium falciparum [1] turned out to be 91%; in the test on Plasmodium falciparum [2], 7%; in the test with HepG2, 56%.

With `COc1cccc2cc(C(=O)N[C@@H](CC(C)C)C(=O)N[C@H](/C=N/N3C(=O)CN(Cc4ccccc4)C3=O)CCc3ccccc3)oc12`, the Inhibition in the test with Plasmodium falciparum [1] turned out to be 85%; in the test with Plasmodium falciparum [2], 52%; with HepG2, 14%.

For the compound `CN1CCC(N2CCN(Cc3cccc(-c4ccc(-c5nc6cc(C(F)(F)F)ccc6[nH]5)cc4)c3)CC2)CC1.O=C(O)C(F)(F)F`, the results for the Inhibition in the test on Plasmodium falciparum [1], with Plasmodium falciparum [2] and in the test with HepG2 were 100%, 91% and 100%, respectively.

`CC(=O)Nc1ncc(C(=O)Nc2ccc(-c3cccc(-c4nc5cc(F)ccc5[nH]4)c3)cc2)s1`: the Inhibition in the test on Plasmodium falciparum [1] stood at 100%; in the test on Plasmodium falciparum [2], 85%; in the test with HepG2, 47%.

With `CCCC(=O)NC(c1ccc(C)cc1)c1ccc2cccnc2c1O` (stereo unspecified), the results for the Inhibition in the test on Plasmodium falciparum [1], in the test on Plasmodium falciparum [2] and with HepG2 were 88%, 45% and 52%, respectively.

`CCOC(=O)c1cnc2cc(N3CCCC3)c(Cl)cc2c1OCC`: the Inhibition in the test on Plasmodium falciparum [1] came to 97%; with Plasmodium falciparum [2], 97%; in the test with HepG2 it was 0%.

As for `COc1cc(C(=O)Nc2cccc(-c3nc4ccccc4[nH]3)c2)ccc1OC(C)=O`, the Inhibition in the test on Plasmodium falciparum [1] was 83%; in the test on Plasmodium falciparum [2] it was 37%; in the test on HepG2, 16%.

With `Br.CCC(C)c1cccc(C(C)CC)c1OCCCON1C(N)=NC(N)=NC1(C)C` (stereo unspecified), the Inhibition in the test on Plasmodium falciparum [1] came out at 91%; in the test on Plasmodium falciparum [2] it was 98%; in the test with HepG2, 51%.

As for `CC[C@H]1CN(CCCC(=O)c2ccccc2)CC[C@H]1CCCc1ccnc2ccc(OC(=O)c3ccccc3)cc12.O=C(O)C(=O)O`, the Inhibition in the test on Plasmodium falciparum [1] is 83%; with Plasmodium falciparum [2], 68%; in the test on HepG2, 28%.

As to `O=C(Nc1cccc(-c2cccc(-c3nc4ccccc4[nH]3)c2)c1)Nc1ccc2c(c1)OCO2`, the Inhibition with Plasmodium falciparum [1] amounted to 100%; in the test with Plasmodium falciparum [2], 57%; in the test with HepG2, 25%.

`COc1ccc(NC(=O)Nc2ccc(-c3ccc(-c4nc5ccccc5[nH]4)cc3)cc2)cc1`: the Inhibition is listed as 100% with Plasmodium falciparum [1], 27% in the test on Plasmodium falciparum [2] and 22% in the test with HepG2.

Turning to `Cn1c(Cc2ccccc2)nnc1Sc1ccc(C#N)c([N+](=O)[O-])c1`, the Inhibition with Plasmodium falciparum [1] stood at 93%; with Plasmodium falciparum [2], 29%; with HepG2, 0%.

`Cc1cccc2nc(-c3ccc(-c4ccc(C(=O)NCCN5CCCC5)cc4)cc3)[nH]c12`: the Inhibition in the test on Plasmodium falciparum [1] is listed as 100%; in the test on Plasmodium falciparum [2], 77%; with HepG2, 25%.

As for `Cc1cc(C(=O)N(Cc2ccc(-c3ccc(CNCCc4ccc(S(C)(=O)=O)cc4)cn3)cc2)C(C)CN(C)C)ccc1[N+](=O)[O-].O=C(O)C(F)(F)F` (stereo unspecified), the figures for the Inhibition in the test on Plasmodium falciparum [1], with Plasmodium falciparum [2] and with HepG2 were 99%, 46% and 17%, respectively.

Regarding `Cc1[nH]c2cc(F)ccc2c(=O)c1Cc1ccc(Cl)cc1.Cc1[nH]c2cccc(F)c2c(=O)c1Cc1ccc(Cl)cc1`, the Inhibition in the test on Plasmodium falciparum [1] was 94% and 93%; with Plasmodium falciparum [2], 92% and 94%; in the test on HepG2 it was 7% and 6%.

Take `CCC(C)C(COC(=O)c1cc(OC)c(OC)c(OC)c1)N(C)CCN(C)C(COC(=O)c1cc(OC)c(OC)c(OC)c1)C(C)CC.Cl` (stereo unspecified): the values for the Inhibition with Plasmodium falciparum [1], in the test on Plasmodium falciparum [2] and in the test with HepG2 were 84%, 45% and 20%, respectively.

Consider `CCCOc1ccc(CCNCCCCNCCc2ccc(OCCC)c3ccccc23)c2ccccc12.CS(=O)(=O)O`, for which the Inhibition in the test with Plasmodium falciparum [1] was 93%; in the test on Plasmodium falciparum [2], 52%; in the test with HepG2 it was 100%.

Source of the values: ChEMBL document CHEMBL1157539, “Thousands of chemical starting points for antimalarial lead identification” (Nature, 2010).
